# KB-3-1 cytotox: qHTS assay for MDR1-selective chemotherapeutics: Primary screen using the parental adenocarcinoma cell KB-3-1 | KB-3-1 viability, CellTiter-Glo ATP luminescence, 72 h | Potency, µM (doses to about 46.1 µM), usual class: cytotoxic | 400,000 compounds, 1.4% hits; further: nearly all actives have a fitted effect of over 60% in size
#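 Multi-concentration cytotoxicity screen in KB-3-1 cells grown in DMEM lacking phenol red with 10% FBS. After 72 h at 37 °C with compound, ATP-dependent luminescence was recorded.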
# HT1080-NT tox: qHTS for induction of synthetic lethality in tumor cells producing 2HG: qHTS for the HT-1080-NT fibrosarcoma cell line; HT-1080-NT fibrosarcoma viability, CellTiter-Glo ATP luminescence, 48 h; 360,000 compounds, 1.6% hits; Potency, µM (series often up to 46.1 µM), inactives show at the top dose activity, negative = less viability, actives largely listed as cytotoxic;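 further: NT is the 2HG producing partner of a matched IDH1 knockdown line; 0% = DMSO-treated cells and -100% = media-only wells without cells; nearly all actives have a fitted effect of over 55% in size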
#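 HT-1080-NT; 750 cells/well; 5% FBS RPMI; 48 h compound, 37 degrees C; CellTiter-Glo luminescence; curve fitting and curve-class assignment.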
# TDP1 cell noCPT: qHTS for Inhibitors of human tyrosyl-DNA phosphodiesterase 1 (TDP1): qHTS in cells in absence of CPT. Potency, µM (highest dose often 46.2 µM), for the others: at the top dose activity change, negative = growth inhibition, hits mostly inhibitors. AID 686978, 2013. DT40 Tdp1-/- hTDP1 cells, no CPT, ATP luminescence, 48 h. 420,000 compounds, 15% hits; further: nearly all actives have a fitted effect of over 55% in size
#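 Compound effects on proliferation are scored in DT40 Tdp1-/-;hTDP1 cells in the absence of CPT. ATP levels (CellTiter-Glo luminescence) are recorded after a ≥48 hr, 37 °C incubation.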
# HT1080 IDH1KD tx: qHTS for induction of synthetic lethality in tumor cells producing 2HG: qHTS for the HT-1080-IDH1KD cell line; HT-1080 IDH1 knockdown viability, ATP luminescence, 48 h; Potency, µM (highest dose often 46.1 µM), inactives show top-dose activity, negative = toxicity, usual class: cytotoxic; 360,000 compounds, 2% hits; AID 686971, 2013;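 further: 0% = DMSO wells and -100% = cell-free medium wells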
#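 Knockdown cells (IDH1KD HT-1080) received compounds 2 h after plating at 750 cells/well and were kept 48 h at 37 °C in 5% FBS RPMI. A CellTiter-Glo luminescence read gave % activity for curve fitting.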
# DT40 TDP1 CPT: qHTS for Inhibitors of human tyrosyl-DNA phosphodiesterase 1 (TDP1): qHTS in cells in presence of CPT | chicken DT40 Tdp1-/-;hTDP1 cells + 20 nM CPT, ATP luminescence, 48 h | Potency, µM (highest dose often 46.2 µM), for the others: at the highest dose activity change, negative = growth inhibition, hits mostly inhibitors | 420,000 compounds, 12% hits; further: nearly all actives have a fitted effect of over 55% in size
#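 Chicken DT40 Tdp1-/- cells stably complemented with human TDP1 were seeded at 400 cells/well in medium containing 20 nM camptothecin, exposed to pin-transferred compounds, and grown at 37 °C for at least 48 hr. Viability was read as ATP luminescence.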
# KB-V1 cytotox: qHTS assay for MDR1-selective chemotherapeutics: Primary screen using the drug-selected MDR subline cells KB-V1. KB-V1 MDR cells viability, CellTiter-Glo, 72 h. 400,000 compounds, 3.4% hits. Potency, µM (highest dose often 46.1 µM), most hits filed as cytotoxic; further: nearly all actives have a fitted effect of over 60% in size
#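 Luminescent ATP read-out (CellTiter-Glo, 10 min) measures survival of drug-selected KB-V1 MDR cells after 72 h, 37 degrees C compound exposure. Medium: phenol-red-free DMEM, 10% FBS. Values from fitted concentration-response curves.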
# Numbers without * were called inactive; i = inactive; ? = inconclusive; . = no result given; [ ] = dose if it differs, or a comment. Sampled rows, rich in hits. Any-hit rate of the full collection: about 19%. The call rests on the fitted dose curve; in most records, active means well fitted curve in the direction sought with a large enough effect; inconclusive means small, poorly fitted or top-dose-only effect, or another doubt; inactive means no such curve, though single readings can be large; an effect the other way counts as inactive or inconclusive. Unless noted, on the % scale 0 is the no-effect control and ±100 the full control effect; potency means the concentration at half of the fitted maximal effect.
SMILES,KB-3-1 cytotox,HT1080-NT tox,TDP1 cell noCPT,HT1080 IDH1KD tx,DT40 TDP1 CPT,KB-V1 cytotox
Cc1ccc(NC(=O)CCc2nnc3n(C)c(=O)c4sccc4n23)cc1C,i,.,-3%,.,-12%,i
COc1ccc(CN2C(=O)C(CC(=O)NCCCN(C)C)CC(C(=O)N(C)C)=C2C)cc1 (configuration not stated),i,-11%,9%,-6%,16%,i
COc1cc(/C=C/C2=NC(=O)C(C)(C)O2)ccc1O,i,12%,-12%,-25%,?,i
O=C(N/N=C/C1=C(N2CCOCC2)C(=C\c2ccccc2)/CC1)Nc1ccccc1,i,?,8.2µM*,7.3µM*,12µM*,i
O=C1c2ccccc2CN2C(=O)c3ccccc3CN12,i,-6%,-9%,7%,-15%,i
NS(=O)(=O)c1ccc(CCNc2nn3c(-c4cccc(OC(F)(F)F)c4)cnc3s2)cc1,?,8.2µM*,13µM*,8.2µM*,12µM*,i
O=c1[nH]c2ccccc2c2cn(-c3ccccc3)nc12,i,-3%,?,-24%,-3%,i
Cc1ccc(CN2CCN(/N=C/C=C/c3ccccc3[N+](=O)[O-])CC2)cc1,i,-14%,21µM*,-9%,16µM*,i
C[C@@H]1CN([C@H](C)CO)C(=O)Cc2cc(NS(=O)(=O)c3ccc(F)cc3)ccc2O[C@H]1CN(C)Cc1ccc(C(=O)O)cc1,i,1%,-29%,-2%,-24%,?
CC#CCN1C=C(C(=O)OCC)C(C)N(Cc2ccc(Br)cc2)S1(=O)=O (configuration not stated),i,-9%,23µM*,3%,18µM*,i
CCc1cccc(C)c1Nc1c(-c2ccc(SC)cc2)nc2sccn12,.,.,23µM*,.,?,.
C[C@@H]1C[C@H]2[C@@H]3C[C@H](F)C4=CC(=O)C(Cl)=C[C@]4(C)[C@@]3(F)[C@@H](O)C[C@]2(C)[C@@]1(O)C(=O)CO,.,.,17µM*,.,?,.
CS(=O)(=O)N(CC(=O)NCc1ccc(Cl)cc1)C1CCCCC1,?,-10%,15µM*,11%,21µM*,i
COc1cc(CNc2nc3c(C)cc(C)cc3s2)ccc1O,i,?,21µM*,-30%,?,?
CCN(CC)C(=O)C1CCN(S(=O)(=O)c2ccc3c(c2)CCCN3C(=O)C2CCC2)CC1,i,4%,?,-1%,7.3µM*,?
CC(C)(C)NCC(O)COc1ccccc1C(=O)CCc1ccccc1 (configuration not stated),i,16µM*,15µM*,?,16µM*,i
CCOC(=O)c1c(C)c(C(=O)N2CCN(c3cccc(Cl)c3)CC2)c(C)n1C,i,15%,?,5%,?,10µM*
O=C(CCCN1C(=O)/C(=C/c2ccccc2Cl)SC1=S)N1CCCC1,i,-7%,21µM*,-1%,?,i
COC(=O)Cc1c(C)c2ccc3c(c2oc1=O)CN(Cc1ccccc1Cl)CO3,i,.,?,.,?,i
O=C(Cn1ccn(-c2ccc(F)cc2)c(=O)c1=O)Nc1ccccc1C(F)(F)F,.,.,7%,.,18%,.
O=C(NNC(=O)c1cccs1)c1cccc(F)c1,i,4%,-4%,4%,3%,?
Cc1ccc(C)c(OC(=O)c2cccnc2)c1,i,2%,3%,-1%,-3%,i
COc1cccc(C(O)c2nc(-c3ccccc3)cs2)c1 (configuration not stated),i,-3%,16µM*,-13%,?,i
O=C1NC(=Nc2ccccc2)SC1Cc1cccc(Cl)c1Cl (configuration not stated),i,-9%,-37%,-9%,-11%,i
Cc1coc(C)c1C(=O)CC1(O)C(=O)N(CCc2ccccc2)c2ccccc21 (configuration not stated),i,4%,?,-3%,?,?
SMILES,KB-3-1 cytotox,HT1080-NT tox,TDP1 cell noCPT,HT1080 IDH1KD tx,DT40 TDP1 CPT,KB-V1 cytotox
O=C(Nc1cccc(C(F)(F)F)c1)C1CCN(S(=O)(=O)c2ccc(N3CCCC3=O)cc2)CC1,i,0%,2.1µM*,-20%,2.6µM*,?
Cn1nc([N+](=O)[O-])nc1N1CCN(c2ccc(F)cc2)CC1,i,17%,0%,-5%,-4%,?
CC(C)c1c(C(=O)NCc2ccccn2)cnn1-c1nccc(-c2ccccc2F)n1,.,.,-25%,.,?,.
CC(=O)N1CCC2(CC1)C/C(=N\NC(=S)Nc1ccc(C)cc1)c1cc(O)ccc1O2,?,?,?,?,15µM*,i
COc1cc(OC)c(C2CC(=O)Nc3ccc4ccccc4c32)cc1OC (configuration not stated),i,.,?,.,-23%,i
COc1ccc(NC(=O)CS(=O)(=O)c2cn(CC(=O)N3CCOCC3)c3ccccc23)cc1,i,-5%,-5%,2%,4%,i
CC1CN=C2C(C(=O)Nc3ccccc3)=C(O)CC(c3ccccc3)N21 (configuration not stated),i,11%,23µM*,-2%,?,i
CC(C)Sc1cc(N2CCOCC2)nc(-c2ccccc2)n1,i,-13%,16µM*,-22%,23µM*,i
CCOc1ccc(-c2cc(-c3nc(-c4ccc(OC)c(OC)c4)no3)[nH]n2)cc1,i,.,6.5µM*,.,16µM*,i
CS(=O)(=O)Cc1nc2ccccc2oc1=O,i,-8%,6.5µM*,-2%,6.5µM*,i
O=C(Cn1c(=O)n2nc(-c3cccc(F)c3)nc2c2ccccc21)NCc1ccc(Cl)cc1,i,.,-4%,.,-2%,i
COc1cccc(NC(=O)c2ccc(NC(=O)C(C)(C)C)cc2)c1,i,-1%,?,-10%,?,23µM*
COC(=O)/C=C1\SC(N)=NC1=O,i,-5%,2%,5%,11%,i
C[C@@H]1CCCCO[C@@H](CN(C)C(=O)Cc2ccccc2)[C@@H](C)CN([C@H](C)CO)C(=O)c2cc(NC(=O)C3CCCCC3)ccc2O1,i,3%,-6%,-2%,?,i
COc1ccc(NC(=O)CN2C(=O)C(=O)N(C3CCCC3)C2=O)c(OC)c1,i,7%,11%,2%,-5%,i
